From PubChem BioAssay (NCI)
The panel holds about 83,000 compounds, 20% with a hit somewhere; the sample as a whole holds those more often.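 Note: values are percent growth. 100 is the growth of untreated cells, values between 100 and 0 indicate rising inhibition; between -100 and 0 indicates cell death.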 Calls of active or inactive are those of the source. How the source made its calls: active means growth percent below 10; inactive means the rest.

Assays:
Assay in all cases: NCI-60 one-dose screen, 48 h (100 = growth as untreated, 0 = no growth, -100 = all killed)
Settings in all cases: 10 µM unless noted
HCT-15 colon = test system: HCT-15 colon
HT29 colon = test system: HT29 colon
SNB-75 CNS = test system: SNB-75 CNS
SNB-19 CNS = test system: SNB-19 CNS
PC-3 prostate = test system: PC-3 prostate
SK-MEL-5 melanoma = test system: SK-MEL-5 melanoma
UACC-62 melanoma = test system: UACC-62 melanoma
LOX IMVI melanoma = test system: LOX IMVI melanoma
SK-MEL-28 melanoma = test system: SK-MEL-28 melanoma
SK-MEL-2 melanoma = test system: SK-MEL-2 melanoma
SN12C renal = test system: SN12C renal
UO-31 renal = test system: UO-31 renal
TK-10 renal = test system: TK-10 renal
ACHN renal = test system: ACHN renal
CAKI-1 renal = test system: CAKI-1 renal
A498 renal = test system: A498 renal
CCRF-CEM leukemia = test system: CCRF-CEM leukemia
MOLT-4 leukemia = test system: MOLT-4 leukemia
U251 CNS = test system: U251 CNS
EKVX NSCLC = test system: EKVX NSCLC

Measured: growth

O=C(O)CCN1CCN(c2cccc(Cl)c2)CC1
inactive: HCT-15 colon 100% | HT29 colon 99.8% | SNB-75 CNS 84% | SNB-19 CNS 103% | PC-3 prostate 101% | SK-MEL-5 melanoma 102% | UACC-62 melanoma 104% | LOX IMVI melanoma 110% | SK-MEL-28 melanoma 108% | SK-MEL-2 melanoma 107% | SN12C renal 100% | UO-31 renal 106% | TK-10 renal 138% | ACHN renal 94.8% | CAKI-1 renal 87.6% | A498 renal 94.2% | CCRF-CEM leukemia 105% | MOLT-4 leukemia 91.3%

Cc1ccc(S(=O)(=O)N(c2ccc(Cl)cc2)c2ccc(Br)cc2C(=O)O)cc1
inactive: HCT-15 colon 100% | HT29 colon 107% | SNB-75 CNS 97.2% | SNB-19 CNS 99.9% | U251 CNS 95.8% | PC-3 prostate 96.7% | UACC-62 melanoma 105% | SK-MEL-28 melanoma 119% | SK-MEL-2 melanoma 107% | SN12C renal 99.4% | UO-31 renal 91.4% | ACHN renal 105% | CAKI-1 renal 102% | CCRF-CEM leukemia 102% | MOLT-4 leukemia 98.5%

COc1cc(NC(=O)COc2ccccc2)c(C(N)=O)cc1OC
active: HT29 colon 1.53% | SK-MEL-2 melanoma 9.86% | A498 renal 4.84% | CCRF-CEM leukemia 6.33%
inactive: HCT-15 colon 30.1% | SNB-75 CNS 17.9% | SNB-19 CNS 56% | U251 CNS 17.8% | PC-3 prostate 30.7% | UACC-62 melanoma 51.9% | SK-MEL-28 melanoma 70.1% | SN12C renal 44.7% | UO-31 renal 51.3% | ACHN renal 54.9% | CAKI-1 renal 37.1% | MOLT-4 leukemia 26.9%

COc1ccc(C(=O)COc2cccc(/C=C3\CSc4ccc(C)cc4C3=O)c2)cc1
active: CCRF-CEM leukemia -9.38% | MOLT-4 leukemia -7.35%
inactive: HCT-15 colon 84.8% | HT29 colon 101% | SNB-75 CNS 95% | SNB-19 CNS 97% | U251 CNS 97% | UACC-62 melanoma 75.2% | LOX IMVI melanoma 74.2% | SK-MEL-28 melanoma 120% | SK-MEL-2 melanoma 79.5% | EKVX NSCLC 106% | SN12C renal 91.7% | TK-10 renal 101% | ACHN renal 101% | CAKI-1 renal 91.6%

CCCCCCCCCCCCCCNc1nc(CO)ncc1-c1ccc(C(F)(F)F)cc1
inactive: HCT-15 colon 103% | HT29 colon 104% | SNB-75 CNS 74.2% | SNB-19 CNS 118% | PC-3 prostate 94.6% | SK-MEL-5 melanoma 98.5% | UACC-62 melanoma 95.5% | LOX IMVI melanoma 91.6% | SK-MEL-28 melanoma 108% | SK-MEL-2 melanoma 94.6% | SN12C renal 102% | UO-31 renal 79.1% | TK-10 renal 98.9% | ACHN renal 102% | CAKI-1 renal 93.8% | A498 renal 86.4% | CCRF-CEM leukemia 93.6% | MOLT-4 leukemia 99.6%

O=C1C(N2CCOCC2)=Cc2cccc3cccc1c23
inactive: HCT-15 colon 92.6% | HT29 colon 92.4% | SNB-75 CNS 86.9% | SNB-19 CNS 92.4% | U251 CNS 92.8% | PC-3 prostate 95.4% | UACC-62 melanoma 91.2% | SK-MEL-28 melanoma 97.5% | SK-MEL-2 melanoma 110% | EKVX NSCLC 60.9% | UO-31 renal 88.9% | TK-10 renal 98% | ACHN renal 96.3% | CAKI-1 renal 108% | A498 renal 84.3% | CCRF-CEM leukemia 102% | MOLT-4 leukemia 18.2%

O/N=C/c1cccs1
inactive: HCT-15 colon 98.4% | HT29 colon 107% | SNB-75 CNS 94.3% | SNB-19 CNS 107% | PC-3 prostate 101% | SK-MEL-5 melanoma 103% | UACC-62 melanoma 119% | LOX IMVI melanoma 107% | SK-MEL-28 melanoma 112% | SK-MEL-2 melanoma 116% | SN12C renal 106% | UO-31 renal 89.1% | TK-10 renal 118% | ACHN renal 97% | CAKI-1 renal 91.7% | A498 renal 102% | CCRF-CEM leukemia 101% | MOLT-4 leukemia 85.5%

O=C(CCCCCCC(=O)Nc1ccc2c(c1)/C(=C/c1ccc[nH]1)C(=O)N2)NO
active: HT29 colon 8.62% | U251 CNS -9.13% | SK-MEL-5 melanoma -75% | LOX IMVI melanoma -69.8% | UO-31 renal 6.77% | TK-10 renal 5.62% | ACHN renal 4.49% | CAKI-1 renal 2.67% | A498 renal -59.3% | CCRF-CEM leukemia 6.86% | MOLT-4 leukemia 4.16%
inactive: HCT-15 colon 41.5% | SNB-75 CNS 53% | SNB-19 CNS 16.3% | SK-MEL-28 melanoma 14.6% | SK-MEL-2 melanoma 37% | SN12C renal 12.2%

COc1cc(/C=N/NC(=O)c2cnn3c2NC(c2ccccc2)C3)cc(OC)c1OC (centres undefined)
inactive: HCT-15 colon 37.7% | HT29 colon 20.5% | SNB-75 CNS 52.4% | SNB-19 CNS 66.2% | U251 CNS 66.9% | PC-3 prostate 56.2% | UACC-62 melanoma 57.4% | SK-MEL-28 melanoma 70.4% | SK-MEL-2 melanoma 47.6% | UO-31 renal 68.9% | TK-10 renal 85.7% | ACHN renal 80.2% | CAKI-1 renal 42.1% | CCRF-CEM leukemia 79.7% | MOLT-4 leukemia 80.5%

COc1cc2nc(N3CCC[C@H](NC4=CC(=O)c5ccccc5C4=O)C3)nc(N)c2cc1OC
inactive: PC-3 prostate 54.5% | SK-MEL-2 melanoma 111% | SN12C renal 65.4% | A498 renal 93%
active: HCT-15 colon -63.5% | HT29 colon -69.1% | SNB-75 CNS -83.5% | SNB-19 CNS -74.7% | U251 CNS -90.2% | UACC-62 melanoma -87.9% | SK-MEL-28 melanoma -85.2% | UO-31 renal -76.1% | TK-10 renal -72.6% | ACHN renal -100% | CAKI-1 renal -56.6% | CCRF-CEM leukemia -23.5% | MOLT-4 leukemia -41.3%

O=[N+]([O-])c1ccc(C=C2C(Cl)=C(Cl)C(Cl)=C2Cl)cc1
active: UO-31 renal -19.8% | MOLT-4 leukemia 5.43%
inactive: HCT-15 colon 31.4% | HT29 colon 30.9% | SNB-75 CNS 81.5% | SNB-19 CNS 80.6% | U251 CNS 20.1% | PC-3 prostate 58.5% | UACC-62 melanoma 71.7% | SK-MEL-28 melanoma 107% | SK-MEL-2 melanoma 102% | EKVX NSCLC 91.6% | SN12C renal 52.3% | TK-10 renal 28.3% | ACHN renal 45.5% | CAKI-1 renal 53% | CCRF-CEM leukemia 15.7%

O=C1/C(=C/c2ccc(Cl)cc2)CN(Cc2cn(CCCNc3ccnc4cc(Cl)ccc34)nn2)C/C1=C\c1ccc(Cl)cc1
active: HCT-15 colon -74.2% | HT29 colon -69.6% | SNB-75 CNS -4.46% | SNB-19 CNS -79.6% | U251 CNS -91.9% | SK-MEL-5 melanoma -86.2% | LOX IMVI melanoma -86.2% | SK-MEL-28 melanoma -82.6% | SK-MEL-2 melanoma -35.2% | SN12C renal -80.2% | TK-10 renal -56.6% | ACHN renal -99.3% | CAKI-1 renal -20.4% | CCRF-CEM leukemia -31.2% | MOLT-4 leukemia -16.7%

O=C1CN2CCC1C/C2=C\c1ccnc2c(Cl)cccc12 (centres undefined)
inactive: HCT-15 colon 82.6% | HT29 colon 106% | SNB-75 CNS 85.5% | SNB-19 CNS 98.2% | U251 CNS 98.4% | UACC-62 melanoma 90.5% | LOX IMVI melanoma 96% | SK-MEL-28 melanoma 127% | SK-MEL-2 melanoma 85.8% | EKVX NSCLC 95.7% | SN12C renal 94.3% | UO-31 renal 75.5% | TK-10 renal 127% | ACHN renal 91.2% | CAKI-1 renal 93.9% | A498 renal 159% | CCRF-CEM leukemia 96.8% | MOLT-4 leukemia 97.1%

COc1nc2c(cc1S(=O)(=O)c1ccccc1)CCc1c-2cnn1-c1cccc(Cl)c1
inactive: HCT-15 colon 71% | HT29 colon 54.9% | SNB-75 CNS 85.5% | SNB-19 CNS 98.2% | PC-3 prostate 64.4% | SK-MEL-5 melanoma 88% | UACC-62 melanoma 71.2% | LOX IMVI melanoma 93.9% | SK-MEL-28 melanoma 86.4% | SK-MEL-2 melanoma 88.9% | SN12C renal 77.4% | TK-10 renal 94.2% | ACHN renal 68.3% | CAKI-1 renal 63.5% | A498 renal 54.6% | CCRF-CEM leukemia 70.4% | MOLT-4 leukemia 66.1%
active: UO-31 renal -15.6%

CC1(C)N=C(N)N=C(N)N1c1cccc(/C=C/C=C/c2cccc([N+](=O)[O-])c2)c1
active: PC-3 prostate 2.12%
inactive: HCT-15 colon 88.7% | HT29 colon 11.5% | SNB-75 CNS 58.3% | SNB-19 CNS 51.6% | SK-MEL-5 melanoma 68.3% | UACC-62 melanoma 47.3% | LOX IMVI melanoma 33.7% | SK-MEL-28 melanoma 65.6% | SK-MEL-2 melanoma 67.2% | SN12C renal 83.6% | UO-31 renal 81.5% | TK-10 renal 50.9% | ACHN renal 95.6% | CAKI-1 renal 96.9% | A498 renal 65.2% | CCRF-CEM leukemia 35% | MOLT-4 leukemia 45.5%

O=C1c2ccccc2C(=O)c2c(Nc3ccc(CCO)cc3)ccc(O)c21
inactive: HCT-15 colon 61.7% | HT29 colon 57.4% | SNB-75 CNS 64.3% | SNB-19 CNS 84.8% | U251 CNS 74.2% | SK-MEL-5 melanoma 86.7% | UACC-62 melanoma 74.9% | LOX IMVI melanoma 51.6% | SK-MEL-28 melanoma 44.8% | SK-MEL-2 melanoma 103% | EKVX NSCLC 45% | SN12C renal 85.5% | UO-31 renal 47.4% | TK-10 renal 100% | ACHN renal 64.4% | CCRF-CEM leukemia 39.8% | MOLT-4 leukemia 35.9%
active: CAKI-1 renal -4.04%

COc1ccc(NC(=O)COc2ccccc2)c(C(N)=O)c1
active: HT29 colon 6.77% | U251 CNS 9.36% | A498 renal 9.39% | CCRF-CEM leukemia 6.03%
inactive: HCT-15 colon 28.8% | SNB-75 CNS 11.5% | SNB-19 CNS 53.4% | PC-3 prostate 39.9% | UACC-62 melanoma 43% | SK-MEL-28 melanoma 62% | SK-MEL-2 melanoma 35.9% | SN12C renal 44.4% | UO-31 renal 57% | ACHN renal 55.7% | CAKI-1 renal 49% | MOLT-4 leukemia 20.1%

Clc1ccc(Nc2ccnc(N3CCN(c4ccnc5cc(Cl)ccc45)CC3)n2)cc1
inactive: HCT-15 colon 20.4% | HT29 colon 32.2% | SNB-75 CNS 27.7% | SNB-19 CNS 58.2% | U251 CNS 51.9% | PC-3 prostate 37.7% | UACC-62 melanoma 31.3% | SK-MEL-28 melanoma 63.8% | SK-MEL-2 melanoma 73.7% | SN12C renal 51.4% | TK-10 renal 60.9% | ACHN renal 41.9% | CAKI-1 renal 34.8% | CCRF-CEM leukemia 38.4% | MOLT-4 leukemia 31.9%
active: UO-31 renal -8.75% | A498 renal -1.58%
